Compounds with a hit are over-represented: about 3.8% of the library has one in this group of screens.
CR mimetic SO: caloric restriction mimetics inhibiting age-related superoxide in yeast; superoxide response (% of plate mean), % at 10 µM; 330,000 tested, 0.18% active; S. cerevisiae aged cells, superoxide DHE fluorescence; active compounds read low; AID 2690;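 active = superoxide response under a set limit, about three screen SD below normal, cut at about 65% in these data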;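 note: yeast aged for seven days with compound at 30 °C before DHE staining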
NALP3 yeast inh: NALP3 inhibition in yeast; Yeast reconstituted NLRP3/ASC/caspase-1, beta-gal luminescence, 24 h; inhibition, % at 10 µM; 330,000 tested, 0.39% active;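 active = inhibition of 50% or more; inactive = inhibition below 50%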
TIM10 inh: growth inhibitors of TIM10 yeast strain | S. cerevisiae TIM10 strain growth, BacTiter-Glo luminescence, 24 h | inhibition, % at 10 µM | 330,000 tested, 1.4% active;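 active = inhibition of 40% or more at the single tested concentration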;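 note: wild-type TIM10 isogenic control strain grown at permissive 25 °C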
tim10-1 inh: tim10-1 yeast growth inhibition | S. cerevisiae tim10-1 ts strain growth, BacTiter-Glo, 24 h | inhibition, % at 20 µM | 330,000 tested, 2.2% active | AID 463190;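 active = inhibition of at least 40%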;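 note: mutant grown at 25 °C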
tim23-1 inh: growth inhibitors of tim23-1 mutant yeast | S. cerevisiae tim23-1 growth, BacTiter-Glo luminescence, 24 h | inhibition, % at 20 µM | 330,000 tested, 1.3% active;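 active = growth inhibition of the mutant yeast at or above 50%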;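 note: temperature-sensitive mutant grown at 25 °C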
TIM10 conf: TIM10 yeast growth inhibition, confirmed | 4,600 tested, 63% active | S. cerevisiae tim10 strain growth, BacTiter-Glo luminescence, 24 h | inhibition, % at 10 µM | shares compounds with TIM10 inh;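 active = inhibition of yeast growth at or above a set limit in either of two replicates at 10 µM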; note: this counterscreen used the strain with wild-type TIM10
tim23-1 confirm: confirmation of tim23-1 mutant yeast growth inhibitors; shares compounds with tim23-1 inh; S. cerevisiae tim23-1 growth, BacTiter-Glo luminescence, 24 h; inhibition, % at 20 µM; 4,400 tested, 83% active;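 active = inhibition above about 39% in either of two replicate wells at 20 µM, limit read from the data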;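 note: temperature-sensitive tim23-1 mutant grown at 25 °C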
Of the large screens only hits and unclear results are named; the others gave an inactive call (follow-up assays come after a bar, where shown).

Cc1ccc(NC(=O)c2ccccc2)s1	TIM10 inh 58, tim23-1 inh 55 | TIM10 conf 38 | tim23-1 confirm 74
C=CCC1(C#N)C(SC)=NC2=C(C(=O)CC(C)(C)C2)C1c1ccc(Br)cc1 (stereo unspecified)	TIM10 inh 44, tim23-1 inh 55 | TIM10 conf 32 | tim23-1 confirm 43
O=C(NC(=S)Nc1ccc(O)cc1)C1CCCC1	TIM10 inh 44, tim23-1 inh 54 | TIM10 conf 33 | tim23-1 confirm 54
Cc1ccc(C(=O)OCC(=O)NCc2ccco2)cc1S(=O)(=O)N1CCOCC1	none
CCc1c(C2(O)CCCCC2)[nH]c2cc(C(F)(F)F)ccc12	TIM10 inh 51, tim23-1 inh 67 | TIM10 conf 61 | tim23-1 confirm inactive
Cn1cccc1/C=N/NC(=O)c1sc2ccccc2c1Cl	TIM10 inh 46 | TIM10 conf 49
CCC1(c2ccc(C)cc2)NC(=O)N(C(C)C(=O)Nc2ccc(N3CCOCC3)cc2)C1=O (stereo unspecified)	none
CSC1=NC(=O)/C(=C\c2cccc3ccccc23)S1	TIM10 inh 41, tim23-1 inh 76 | TIM10 conf inactive | tim23-1 confirm 51
CCOC(=O)N1CCN(c2ccc(C(=O)CC)cc2F)CC1	none
Cc1csc(Sc2ccc([N+](=O)[O-])cc2C(=O)OCC(=O)NC2CCCC(C)C2C)n1 (stereo unspecified)	none
O=C(Nc1ccc(-c2cn3ccsc3n2)cc1)C1CCCC1	TIM10 inh 59, tim23-1 inh 57 | TIM10 conf 50 | tim23-1 confirm 69
CCCCn1c(N)c(N(CCOC)C(=O)c2ccc(S(=O)(=O)N3CCCCC3)cc2)c(=O)[nH]c1=O	none
Cc1ccc(Cn2nnc3c(=O)n(Cc4ccccc4C)cnc32)cc1	none
O=C(Nc1ccc(Br)cc1)c1ccccc1Br	none
COc1ccc2cc3cc(C(=O)NCCCN4CCc5ccccc5C4)sc3nc2c1	TIM10 inh 62.8 | TIM10 conf 54.3
O=S(=O)(NCc1csc(-c2cccnc2)n1)c1ccc(Cl)s1	none
Cc1ccc(NC(=O)c2cc(C)n(-c3ccccc3)c2C)cc1	TIM10 inh 50, tim23-1 inh 52 | TIM10 conf inactive | tim23-1 confirm 58
Cc1c(Cl)cccc1NC(=O)CSc1nc(=O)n(CCCN2CCOCC2)c2c1CCC2	none
COc1cccc(CSc2nnc(-c3ccc(F)cc3)o2)c1	none
CSc1ccc(/C=C(\C#N)C(=O)NC2CCCCC2C)cc1 (stereo unspecified)	TIM10 inh 56, tim23-1 inh 59 | TIM10 conf 65 | tim23-1 confirm 39
COc1ccc(O)c(-c2cc(-c3ccccc3Cl)[nH]n2)c1	TIM10 inh 50, tim23-1 inh 81 | TIM10 conf 57 | tim23-1 confirm 72
CC(C)c1nc(SCC(=O)Nc2c[nH]c(=O)[nH]c2=O)c2cnn(-c3ccccc3)c2n1	none
COc1ccc(Cl)cc1C(=O)N1CCN(c2ccccn2)CC1	none
COc1cccc(OCc2cc(C(=O)N3CCN(C)C(c4ccccc4)C3)no2)c1 (stereo unspecified)	TIM10 inh 41, tim23-1 inh 53 | TIM10 conf 50 | tim23-1 confirm 48
COc1cccc(-c2csc(N3CCN(C(=O)NC45CC6CC(CC(C6)C4)C5)CC3)n2)c1	TIM10 inh 42 | TIM10 conf inactive
COc1ccc(NC(=O)Cn2c(=O)oc3ccccc32)cc1	none
Fc1ccccc1-c1csc(=Nc2cccnc2)n1CCCn1ccnc1	none
COc1ccc(CCNC(=O)C2CCN(S(=O)(=O)c3ccc(SC)cc3)CC2)cc1	none
COc1cccc(-n2cnnn2)c1	none
CCC(C)c1ccccc1NC(=S)NC(=O)c1ccco1 (stereo unspecified)	TIM10 inh 41, tim23-1 inh 54 | TIM10 conf inactive | tim23-1 confirm inactive
Cn1c(C(=O)Nc2ccc3c(c2)OCCO3)cc2sccc21	TIM10 inh 56, tim23-1 inh 56 | TIM10 conf inactive | tim23-1 confirm 44
COc1ccc(-c2oc3ccccc3c(=O)c2OCC(=O)O)cc1	none
COc1cccc(C2C(C(C)=O)=C(O)C(=O)N2CCNCCO)c1 (stereo unspecified)	none
COc1cc(OC)cc(C(=O)NC2=NCCS2)c1	none
Cc1ccc(-c2cc(-c3n[nH]c(=S)n3C)c3ccccc3n2)cc1	TIM10 inh 50, tim23-1 inh 52 | TIM10 conf 48 | tim23-1 confirm 59
